“And” between values parts separate entries of the source, which are not always exact repeats. Equal entries are not always repeated. Inconclusive results are not listed. Where a call stands in place of a potency, no number is given. A number with no mark means an inactive call. The source made the active and inactive calls. The call rests on the fitted dose curve.
Potency means the concentration at half of the fitted maximal effect.

A short description of this assay: qHTS assay to identify small molecule agonists of H2AX - cell viability counter screen (AID 1224847). Further: nearly all actives have a fitted effect of over 30% in size. On activity change, negative = cytotoxicity: top concentration of the series differs between compounds. The following applies: CHO-K1 viability, CellTiter-Glo luminescence, 3 h; series mostly up to 154 µM; activity change, negative = cytotoxicity: at the top concentration. An excerpt:
National Center for Advancing Translational Sciences [NCATS]
NIH Chemical Genomics Center [NCGC]
U.S. Environmental Protection Agency [EPA]
National Institutes of Environmental Health Sciences [NIEHS]
National Toxicology Program [NTP]
U.S. Food and Drug Administration [FDA]
HTRF phospho-H2AX (Ser139) assay (Cisbio Bioassays, US) enables the quantitative detection of the histone variant H2AX when phosphorylated on serine 139. When double-stranded DNA breaks, either by ionizing radiation or endogenous physiological processes, H2AX becomes phosphorylated at Ser139. This phospho-Ser139 serves as a sensitive biomarker for the detection of such breaks, localizing the site of DNA repair. So, HTRF phospho-H2AX Ser139 is a pertinent assay to study genome stability, the cell cycle, DNA repair, and it serves as a biomarker for cancer, and to understand aging. Wild type CHO-K1 cells were used to identify the inducers of Phospho-H2AX Ser 139 from the Tox21 compound collections. Also cytotoxicity of the Tox21 10K compound library against the CHO-K1 cell line was tested by measuring the cell viability using CellTiter-Glo assay (Promega, Madison, WI).
Tox21 Assay Protocol Summary:
The CHO-K1 cells suspended in culture medium containing 10% FBS were dispensed at 1000 cells/ 3 ul/well in 1536-well white wall/solid bottom plates (Greiner Bio-One North America, NC) using a Multidrop Combi (Thermo Fisher Scientific Inc., Waltham, MA). After the assay plates were incubated at 37C overnight, 23 nl of compounds at 15 concentrations (from 5-48 columns) or positive control (from 1 to 4 columns) were transferred to the assay plates using a Pintool station (Wako, San Diego, CA) into each well resulting in a final DMSO concentration of 0.76%. After 3hr incubation at 37C, 3 uL/well CellTiter-Glo luminescent cell viability reagent (Promega Corporation, Madison, WI) was added using a Flying Reagent Dispenser (FRD) (Aurora Discovery, CA). After incubation at room temperature for 30 min, the luminescence intensity was read using a ViewLux plate reader (PerkinElmer, Waltham, MA).
In general terms: In qHTS, concentration-response curves come from the screen itself.
Take `C=C(C#N)C(=O)OCC`: the Potency entry is “inactive”.
The same measure, in the same setting: the value for `CC(C)(C)C(=O)C1C(=O)c2ccccc2C1=O` was 88.9 µM (active) and 56.6 µM (active).
With `CCc1ccc(O)cc1`, the Potency result is “inactive”.
With `Cc1cc(O)c2c(c1)C(=O)c1cc(O)cc(O)c1C2=O`, the Potency was 55.4 µM (active) and 80 µM (active).
`COC(=O)c1ccccc1O`: the Potency entry is “inactive”.
Regarding `Nc1c(S(=O)(=O)O)cc(Br)c2c1C(=O)c1ccccc1C2=O`, the Potency result was “inactive”.
As for `C=CC(=O)OCCCCCCCC(C)C`, the Potency entry is “inactive”.
Turning to `O=S(=O)(O)c1cc(S(=O)(=O)O)c2c(N=Nc3ccccc3)c(O)ccc2c1`, the Potency entry is “inactive”.
As to `COCC(=O)O`, the Potency entry is “inactive”.
On the same count and under the same terms, the value for `CCCCNC(N)=O` was “inactive”; that for `CCC(=O)O` was “inactive”; that for `c1ccc2[nH]cnc2c1` was “inactive”.
Regarding `CCOC(=O)[C@H](CCc1ccccc1)N[C@@H](C)C(=O)N1Cc2ccccc2C[C@H]1C(=O)O`, the Potency entry was “inactive”.
Regarding `CC(C)n1c(/C=C/[C@@H](O)C[C@@H](O)CC(=O)O)c(-c2ccc(F)cc2)c2ccccc21`, the Potency entry is “inactive”.
For `CCCCC(CC)COC(C)=O` (stereo not given), the Potency entry was “inactive”.
On to `Oc1ccc(OCc2ccccc2)cc1`, for which the “activity change, negative = cytotoxicity” value is -6.25% [at 70.9 µM].
As for `O=[N+]([O-])c1cccc(Cl)c1`, the Potency entry was “inactive”.
Take `O=S(=O)(O)CCS`: the Potency entry was “inactive”.
For `Cc1ccc(N)c(S(=O)(=O)O)c1`, the Potency entry was “inactive”.
In the case of `O=C(O)c1cc(-c2ccccc2)nc2ccccc12`, the Potency entry is “inactive”.
As for `CC1=C(/C=C/C(C)=C/C=C/C(C)=C/CO)C(C)(C)CCC1`, the Potency entry is “inactive”.
Still for that read-out and setting: the value for `Cc1cc(NS(=O)(=O)c2ccc(N)cc2)no1` was “inactive”.
Turning to `CCCCCCCCCC(=O)O`, the Potency entry is “inactive”.
`COC(=O)c1ccc(C(=O)OC)cc1`: the Potency result is “inactive”.
Regarding `OCC1CCCO1` (stereo not given), the Potency entry is “inactive”.
Take `OCC#CCO`: the Potency entry was “inactive”.
Regarding `CC(=O)Nc1ccc(C(=O)O)cc1`, the Potency result is “inactive”.
The same measure, in the same setting: the value for `Cc1ccc(C)c(C)c1` was “inactive”.
On to `CN(CCOc1ccc(CC2SC(=O)NC2=O)cc1)c1ccccn1` (stereo not given), for which the Potency result was “inactive”.
Take `CCCCCCCCCCCCOCC1CO1` (stereo not given): the “activity change, negative = cytotoxicity” value is 3.78%.
Turning to `CCCCCCOC(C)=O`, the Potency result is “inactive”.
Take `CC(C)NCC(O)COc1cccc2ccccc12` (stereo not given): the Potency result was “inactive”.
On the same count and under the same terms, the value for `O=c1c(-c2ccc(O)cc2)coc2cc(O)ccc12` was “inactive”; that for `CN(C)c1ccc(C(=N)c2ccc(N(C)C)cc2)cc1` was 39.6 µM (active) and 24.4 µM (active).
With `CCCCCCC(C)(C)S`, the Potency result was “inactive”.
Consider `O=C1N=C(O)CN1/N=C/c1ccc(-c2ccc([N+](=O)[O-])cc2)o1`, for which the “activity change, negative = cytotoxicity” value is 3.3% [at 70.9 µM].
Turning to `CC1CC(OC(=O)c2ccccc2O)CC(C)(C)C1` (stereo not given), the Potency result was “inactive”.
In the case of `CN(C)c1cccc(O)c1`, the Potency entry is “inactive”.
For `O=Nc1ccc(O)cc1`, the “activity change, negative = cytotoxicity” value is -5.88%.
Consider `C/C=C(C)/C=C/C=C(C)C`, for which the Potency result was “inactive”.

(Values after PubChem BioAssay (Tox21).)
